About 83,000 compounds went through this panel and 20% of them were active in at least one assay; those are over-represented in the sample as a whole.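 Interpretation: 100, growth as untreated; towards 0, rising growth inhibition; 0, no net growth; 0 to -100, cell death. Compounds scoring below 10 were considered active.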 Unmarked numbers belong to inactive results. Calls of active or inactive are those of the source.
Columns and labels:
Assay in all cases: NCI-60 one-dose screen, 48 h (100 = growth as untreated, 0 = no growth, -100 = all killed)
Details in all cases: 10 µM unless noted
[1] = tested on: HCT-15 colon
[2] = tested on: HT29 colon
[3] = tested on: SNB-75 CNS
[4] = tested on: SNB-19 CNS
[5] = tested on: U251 CNS
[6] = tested on: PC-3 prostate
[7] = tested on: SK-MEL-5 melanoma
[8] = tested on: UACC-62 melanoma
[9] = tested on: LOX IMVI melanoma

Row | Compound | growth [1] | growth [2] | growth [3] | growth [4] | growth [5] | growth [6] | growth [7] | growth [8] | growth [9]
1 | C[C@]12CCc3nc(Nc4ccc(O)cc4)sc3C1=CC[C@@H]1[C@@H]2CC[C@]2(C)/C(=N/NC(N)=S)CC[C@@H]12 | -48% (active) | -47.6% (active) | -2.86% (active) | -13.1% (active) | -70.3% (active) | -33.7% (active) | -61.2% (active) | -74.8% (active) | -52.5% (active)
2 | COc1cc2nccc(Oc3ccc(NC(=O)C4(C(=O)Nc5ccc(F)cc5)CC4)cc3)c2cc1Oc1ccc(N)cn1 | 27.9% | 9.65% (active) | -12.5% (active) | 54.5% | 33.6% | 24.5% | 39.2% | 5.29% (active) | 10.7%
3 | C=C(C)[C@@H]1CC[C@]2(C)[C@H](CC=C3[C@@H]4C[C@](C)(C(=O)N5CCN(C)CC5)CC[C@]4(C)CC[C@]32C)[C@@]1(C)CCC#N | 38.2% | 33.2% | 79.1% | 89.4% | 50% | 30.6% | 18.9% | 53.5% | 47.6%
4 | FC1(F)CCN(Cc2c[nH]c3cc(Cl)ccc23)C[C@H]1CCc1ccccc1 | 51% | 26.6% | 40.8% | 68% | 44.5% | 53.3% | 62.7% | 59.9% | 46.9%
5 | C=C(C)C1CCC2(C(=O)O)CCC3(C)C(CCC4C5(C)CCC(O)C(C)(C)C5CCC43C)C12 (stereo not given) | 26.9% | -9.19% (active) | -24.8% (active) | 9.23% (active) | -45.3% (active) | 8.63% (active) | -75.8% (active) | 50.5% | 8.78% (active)
6 | Cc1cc(C)cc(NC(=O)Cn2nncc2CN2C(=O)CSC2=O)c1 | 99.4% | 108% | 95.1% | 100% | 102% | 100% | 103% | 94% | 
7 | FC(F)(F)c1ccc(/C=N/Nc2nnc3n2N=C(c2ccc(Cl)cc2)CS3)cc1 | 79.9% | 70.1% | -24.9% (active) | 20.3% | 60.4% | 53.1% | 76.4% | 55.1% | 82.8%
8 | CN1CCN(Cc2ccc(NC(=O)c3cncc(C#Cc4ccc(N)nc4)c3)cc2C(F)(F)F)CC1 | 7.71% (active) | 3.36% (active) | 4.55% (active) | 37.2% | 14.9% | 15.6% | -5.69% (active) | -5.85% (active) | -25.8% (active)
9 | CN1CCN(Cc2ccc(NC(=O)c3cnc(F)c(C#Cc4cnc(N)c5ncccc45)c3)cc2C(F)(F)F)CC1 | 14.9% | 6.84% (active) | 32.7% | 52.8% | 20.8% | 29.9% | 8.81% (active) | -4.67% (active) | 1.54% (active)
10 | COc1ccc2[nH]c(C(=O)OCc3ccc4cccc(O)c4n3)cc2c1 | -43.8% (active) | -73.1% (active) | -29.1% (active) | 50.8% | 22.1% | -55.7% (active) | -56.9% (active) | -81% (active) | -89.1% (active)
11 | COc1ccc(C2C3CCc4ccccc4C3=NN2C(=O)c2cc(OC)c(OC)c(OC)c2)cc1O (stereo not given) | 109% | 104% | 89.4% | 109% | 108% | 92.2% | 104% | 105% | 94.6%
12 | CCN1CCN(Cc2ccc(NC(=O)c3nc4ccc5[nH]ncc5c4c4c3CCCC4)cc2C(F)(F)F)CC1 | -47.8% (active) | -74.3% (active) | 80.8% | 13.9% | -85.7% (active) | 19.8% | -75.3% (active) | -68.7% (active) | -94.6% (active)
13 | CCN(CC)CCCC(C)Nc1cnc(C(=O)Nc2ccc(Cl)c3cccnc23)cn1 (stereo not given) | 3.73% (active) | -49.4% (active) | 41.7% | 49.6% | -35.3% (active) | 39.4% | -3.7% (active) | -52.4% (active) | 

Source: PubChem BioAssay (NCI)
